# Laboratory results: PubChem BioAssay (NCI)
# This is part of a sample that, as a whole, favours compounds with a hit. Of some 83,000 tested, about 20% had one in any assay.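 Negative percent growth values reflect cell death: -40 means 40% of the cells present at the start died, and -100 means all died.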 Values without a mark were called inactive. Calls of active or inactive are those of the source. The calls were made as follows: active = growth percent below 10; inactive = the rest.
# Key:
# Experiment in all cases: NCI-60 one-dose screen, 48 h (100 = growth as untreated, 0 = no growth, -100 = all killed)
# Conditions in all cases: 10 µM unless noted
# RPMI-8226 leukemia = system: RPMI-8226 leukemia
# OVCAR-8 ovarian = system: OVCAR-8 ovarian
# OVCAR-5 ovarian = system: OVCAR-5 ovarian
# OVCAR-4 ovarian = system: OVCAR-4 ovarian
# SK-OV-3 ovarian = system: SK-OV-3 ovarian
# IGROV1 ovarian = system: IGROV1 ovarian
# OVCAR-3 ovarian = system: OVCAR-3 ovarian
# HS 578T breast = system: HS 578T breast
# NCI/ADR-RES ovarian = system: NCI/ADR-RES ovarian
# T-47D breast = system: T-47D breast
# BT-549 breast = system: BT-549 breast
# MDA-MB-435 melanoma = system: MDA-MB-435 melanoma
# SW-620 colon = system: SW-620 colon
# MCF7 breast = system: MCF7 breast
# HCT-116 colon = system: HCT-116 colon
# KM12 colon = system: KM12 colon
# HCC-2998 colon = system: HCC-2998 colon
SMILES,growth (RPMI-8226 leukemia),growth (OVCAR-8 ovarian),growth (OVCAR-5 ovarian) [%],growth (OVCAR-4 ovarian),growth (SK-OV-3 ovarian),growth (IGROV1 ovarian),growth (OVCAR-3 ovarian),growth (HS 578T breast),growth (NCI/ADR-RES ovarian),growth (T-47D breast),growth (BT-549 breast),growth (MDA-MB-435 melanoma),growth (SW-620 colon),growth (MCF7 breast),growth (HCT-116 colon),growth (KM12 colon),growth (HCC-2998 colon)
COc1ccc(C(=O)/C=C/c2cc3ccccc3[nH]c2=O)cc1,15.3%,20.4%,52.2,58.6%,53%,50.5%,-19% (active),53.6%,-5.27% (active),33.8%,21.3%,29.9%,-21% (active),15%,8.02% (active),-32% (active),
N#Cc1ccc(NC(=O)Nc2ccc(Cc3ccc(NC(=O)Nc4ccc(C#N)cc4)cc3)cc2)cc1,-2.1% (active),38.7%,69.6,15%,68.6%,29.6%,18.8%,47.9%,52.7%,,20.7%,7.5% (active),34%,6.82% (active),18.8%,18.7%,40.1%
CCOC(=O)/C=C/c1ccc(C(=O)OCC)[nH]1,75.4%,62.9%,75.5,108%,84.8%,42.4%,22.6%,74%,8.24% (active),34.9%,88.2%,,19.2%,25.7%,26.3%,26.6%,44.1%
CC[C@H](Nc1nc(N)nc(C)c1C#N)c1nc2cccc(NCc3ccc(C(=O)NO)cc3)c2c(=O)n1-c1ccccc1,4.78% (active),-25.7% (active),16.8,15.5%,-12% (active),-50.5% (active),0.5% (active),-8.46% (active),74.7%,-8.21% (active),20.9%,-1.57% (active),-16.4% (active),5.7% (active),,0.659% (active),28.3%
CS(=O)(=O)c1c(Nc2ccccc2)n[nH]c1N,97.8%,105%,102,117%,103%,112%,121%,118%,104%,104%,89.1%,107%,112%,101%,103%,118%,
CCCCCCCCCCCCCCCCCCSC1=CC(=O)C(OC)=C(OC)C1=O,40.8%,86.2%,94.3,109%,95.7%,106%,98.2%,90.9%,91.7%,87.9%,111%,68.2%,81.5%,96.8%,97.9%,94.4%,
CCCCCCCCSC1=CC(=O)C(OC)=C(OC)C1=O,-24.5% (active),-9.18% (active),28,21.5%,86.4%,43.2%,-40.8% (active),63%,-27.1% (active),-76.6% (active),68.8%,7.62% (active),-60.5% (active),13.1%,-49.9% (active),29.5%,
CCN(CC)CCCCNc1ccc(NCCCCN(CC)CC)c2c1C(=O)c1ccccc1C2=O,47.8%,72.9%,114,84.1%,122%,71.8%,91.5%,101%,83.4%,122%,95.6%,56%,-7.96% (active),79.1%,-58.4% (active),26.9%,
CC1=C(NCCN2CCCC2)C(=O)c2c(OCc3ccc(F)c(Cl)c3)cccc2C1=O,50.4%,74.8%,72.7,70.5%,93.7%,67.6%,84%,79.7%,75.2%,62.7%,,40%,78.8%,41.3%,31.6%,79.7%,80.7%
O=C(/C=C/c1ccc(Cl)cc1)c1ccc(O)c(CN2CCN(c3cc4c(cc3F)c(=O)c(C(=O)O)cn4C3CC3)CC2)c1,16.5%,27.4%,77.5,89.2%,73.8%,51.6%,73.9%,47%,65.7%,53.4%,46.3%,52%,47.8%,45.6%,12.6%,59.3%,
Cc1ccc2c(c1)n([O-])c1cc(Cl)ccc1[n+]2=O,104%,108%,102,82.6%,122%,101%,92.6%,135%,104%,93.9%,108%,,119%,108%,,105%,120%
C[C@H](CCC(=O)O)[C@H]1CC[C@H]2[C@@H]3CC[C@@H]4/C(=C\c5ccco5)C(=O)/C(=C\c5ccco5)C[C@]4(C)[C@H]3CC[C@]12C,3.68% (active),70.6%,113,80%,121%,93%,24.6%,69.3%,80%,55.6%,52.9%,37.1%,27.4%,32.5%,,74.5%,
COc1ccc(-c2cn3c(-c4ccc(OC)cc4)cnc3c(Oc3ccc4c(C)cc(=O)oc4c3)n2)cc1,63.7%,26.3%,88,-18.6% (active),90.6%,70.6%,46.6%,57.6%,29.9%,45.3%,29.2%,37.2%,39%,44.2%,33.9%,43%,
CC(C)c1c(C(=O)Nc2ccccc2)c(-c2ccccc2)c(-c2ccc(F)cc2)n1CC[C@@H]1CC=CC(=O)O1,-25.9% (active),-19.9% (active),57.1,19.8%,31.6%,-27.5% (active),-73.3% (active),18.1%,-1.87% (active),17.1%,-30.6% (active),2.54% (active),-45.1% (active),-22.8% (active),-62.5% (active),-60.7% (active),-69.8% (active)
CCOC(=O)CC(=O)c1c(C)cc(C)cc1C,90.3%,,84.1,113%,105%,108%,117%,91.7%,102%,121%,93.5%,98.6%,103%,97.5%,91.2%,95.5%,
CCN(CC)CC(C)(C)C(=O)/C=C/c1ccccc1,39.4%,76.6%,52.4,63.3%,74.8%,74.1%,37.7%,75.5%,46.8%,,46%,40%,35.4%,5.47% (active),12.8%,53.9%,79.3%
CN(C)c1ccc(C2Nc3ccccc3-n3cccc32)cc1 (stereo unspecified),80.2%,94.5%,,87.1%,104%,55%,92.8%,95.5%,105%,55.6%,99.8%,96.5%,97.6%,38.4%,97.4%,97.7%,85.2%
Nc1cc(-c2nc3sccn3c2-c2ccnc(NCCCNS(=O)(=O)c3ccc(F)cc3)n2)ccc1F,23%,,61,55.2%,73.6%,39.9%,79.4%,77.4%,47.7%,15.4%,52.2%,22.9%,54.7%,37.4%,36.8%,59.7%,90.3%
COc1ccc(-c2cc(C(=O)N=Nc3c(O)[nH]c4ccccc34)no2)cc1,96.9%,,97.7,105%,103%,102%,108%,95.3%,102%,98%,109%,,96.9%,95.1%,100%,101%,107%
